RPL19A TOR yeast – alters RPL19A-GFP fluorescence in TOR pathway yeast screen; S. cerevisiae RPL19A-GFP strain, flow cytometry, 3 h; hits give low values; percent response vs DMSO, % at 10 µM; hit rate 0.3% among 330,000;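 active = percent response vs DMSO below 50%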;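 note: median channel GFP fluorescence of the barcoded RPL19A-GFP strain; ratio of sample median GFP to plate DMSO average so 100% = DMSO; lower means less RPL19A-GFP as with rapamycin TOR inhibition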
AGP1 TOR yeast – yeast TOR pathway AGP1-GFP modulation | S. cerevisiae AGP1-GFP multiplex flow cytometry, 3 h; GFP as percent of DMSO wells | GFP response vs DMSO, % at 10 µM | hit rate 0.02% among 320,000;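 active = GFP response relative to DMSO above a set limit, near screen average plus 3 SD, cut at about 150% in these data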;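 note: median GFP channel fluorescence of the gated AGP1 strain per well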
LAP4-GFP MLPCN – modulators of TOR pathway LAP4-GFP in S. cerevisiae; S. cerevisiae LAP4-GFP multiplex, flow cytometry GFP, 3 h; median GFP as percent of DMSO wells; hit rate 0.34% among 320,000; GFP response vs DMSO, % at 10 µM;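 active = GFP response vs DMSO above a set limit, about the screen mean plus 3 SD, cut at about 150% in these data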
MEP2-GFP yeast – alters MEP2-GFP fluorescence in TOR pathway yeast screen; S. cerevisiae MEP2-GFP strain, flow cytometry GFP, 3 h; 100% = DMSO control level; GFP response vs DMSO, % at 10 µM; hit rate 0.51% among 330,000; AID 2016;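 active = GFP response versus DMSO above a set limit, roughly screen mean plus 3 SD, cut at about 180% in these data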;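 note: median GFP fluorescence of the barcode-gated MEP2-GFP cells per well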
CIT2 TOR yeast – alters CIT2-GFP fluorescence in TOR pathway yeast screen | hit rate 0.065% among 320,000 | AID 2029 | GFP response vs DMSO, % at 10 µM | S. cerevisiae CIT2-GFP strain, flow cytometry, 3 h; 100 means same as DMSO wells;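 active = GFP response relative to DMSO above a set limit, near the screen mean plus 3 SD, cut at about 150% in these data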;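 note: ratio of well median GFP fluorescence to mean of DMSO wells on the plate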
VLA-4 inh – inhibition in a human VLA-4 binding assay; P13612; VLA-4 expressing cells, ligand binding flow cytometry; inhibition, % (about 7 µM as worked out from the volumes in the protocol); hit rate 0.2% among 330,000; in the data active = inhibition above about 50%
Target sequence (P13612 whole entry, looked up): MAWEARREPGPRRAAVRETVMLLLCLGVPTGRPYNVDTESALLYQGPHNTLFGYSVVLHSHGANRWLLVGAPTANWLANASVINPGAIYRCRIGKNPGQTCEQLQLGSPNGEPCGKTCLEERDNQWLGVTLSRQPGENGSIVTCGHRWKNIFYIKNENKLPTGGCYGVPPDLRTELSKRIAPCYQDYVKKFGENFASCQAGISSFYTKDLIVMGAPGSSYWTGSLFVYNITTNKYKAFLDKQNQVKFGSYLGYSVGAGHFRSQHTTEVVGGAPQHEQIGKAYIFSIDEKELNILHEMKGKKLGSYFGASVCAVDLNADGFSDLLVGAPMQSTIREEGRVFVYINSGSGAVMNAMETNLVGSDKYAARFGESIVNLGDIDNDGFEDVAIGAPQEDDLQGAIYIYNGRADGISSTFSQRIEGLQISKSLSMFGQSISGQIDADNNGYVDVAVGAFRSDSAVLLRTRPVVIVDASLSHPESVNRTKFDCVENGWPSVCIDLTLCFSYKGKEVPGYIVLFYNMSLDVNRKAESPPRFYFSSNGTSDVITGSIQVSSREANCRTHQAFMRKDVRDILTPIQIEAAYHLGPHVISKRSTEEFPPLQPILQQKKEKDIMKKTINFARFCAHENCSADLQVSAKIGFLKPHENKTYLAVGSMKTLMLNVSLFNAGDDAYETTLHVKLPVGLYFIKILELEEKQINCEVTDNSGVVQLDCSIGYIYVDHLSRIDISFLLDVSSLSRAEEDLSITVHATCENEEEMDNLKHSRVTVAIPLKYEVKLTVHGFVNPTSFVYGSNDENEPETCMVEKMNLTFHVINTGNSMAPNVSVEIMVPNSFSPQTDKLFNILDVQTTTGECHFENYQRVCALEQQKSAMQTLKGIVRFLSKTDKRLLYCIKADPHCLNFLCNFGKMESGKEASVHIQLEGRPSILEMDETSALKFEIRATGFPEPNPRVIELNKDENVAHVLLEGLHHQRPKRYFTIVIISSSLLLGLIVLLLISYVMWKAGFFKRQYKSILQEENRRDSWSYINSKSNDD
LAP4 cherry2 – yeast LAP4-GFP modulation, second cherry pick; shares compounds with LAP4-GFP MLPCN; S. cerevisiae LAP4-GFP strain, flow cytometry GFP, 3 h; GFP response vs DMSO, % at 10 µM; hit rate 20% among 590; AID 2621;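 active = GFP signal as percent of the solvent control above about 150%, meaning raised reporter expression, limit read from the data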;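 note: ratio of well median GFP fluorescence to plate DMSO mean so 100% = DMSO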
MEP2-GFP pick2 – second confirmation of modulators of TOR reporter MEP2-GFP in yeast; shares compounds with LAP4-GFP MLPCN; S. cerevisiae MEP2-GFP strain, flow cytometry GFP, 3 h; hit rate 10% among 590; GFP response vs DMSO, % at 10 µM;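 active = GFP signal above 150% of the solvent control wells, that is a rise of more than half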;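 note: median channel GFP fluorescence of all gated yeast cells per well; ratio of median GFP to plate DMSO average so 100% = DMSO level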
RPL19A-GFP pick2 – reconfirmed modulator of RPL19A-GFP TOR reporter in yeast | GFP response vs DMSO, % at 10 µM | S. cerevisiae RPL19A-GFP strain, flow cytometry GFP, 3 h; hits give low values; 100% means same as DMSO wells | shares compounds with LAP4-GFP MLPCN | hit rate 3% among 590 | AID 2623;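 active = under 65% GFP response relative to DMSO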;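 note: median GFP channel fluorescence per well over the all cells gate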
CIT2 GFP CP2 – second confirmation of modulators of TOR reporter CIT2-GFP in yeast; hit rate 8% among 590; GFP response vs DMSO, % at 10 µM; shares compounds with LAP4-GFP MLPCN; S. cerevisiae CIT2-GFP strain, flow cytometry GFP, 3 h; DMSO control wells read 100%;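 active = GFP response vs DMSO above about 150%, limit read from the data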;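 note: median green fluorescence per well over all gated yeast cells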
AGP1 GFP CP2 – reconfirmed modulator of AGP1-GFP TOR reporter in yeast | shares compounds with LAP4-GFP MLPCN | S. cerevisiae AGP1-GFP strain, flow cytometry GFP, 3 h | percent response vs DMSO, % at 10 µM | 590 tested, under 10 active | AID 2643;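 active = over 150 percent of DMSO response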;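 note: median GFP channel fluorescence over all cells without mother daughter split; sample median GFP divided by mean DMSO control so 100% equals DMSO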
Yeast autofluor – counter-screen for compound autofluorescence in yeast s288c cells. AID 2757. fluorescence change (kMESF span) at 33 µM. 610 tested, under 10 active. shares compounds with LAP4-GFP MLPCN. S. cerevisiae s288c, 520 nm autofluorescence, flow cytometry, 3 h; hits give high values; zero means same as solvent-only cells;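 active = fluorescence span over the dose series, or activity score, above about 33, limit read from the data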
Yeast autofl DR – yeast s288c autofluorescence artifact in dose response. 110 tested, under 10 active. S. cerevisiae s288c parental, compound autofluorescence, flow cytometry, 3 h. fluorescence change (span) at 33 µM. shares compounds with LAP4-GFP MLPCN;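 active = fluorescence change span, or the activity score built from it, above 25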
TORC1 bypass gr – wildtype yeast growth loss with TORC1 bypass cells unaffected. 120 tested, under 10 active. growth rating (0-3) at 30 µM. shares compounds with LAP4-GFP MLPCN. S. cerevisiae BY4741 spot growth rating, 48-72 h; hits give low values;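 active = growth rating at most 1 for wild type yeast while the TORC1 bypass strain still grows fully, rated 3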
Numbers without * were called inactive; i = inactive; . = not tested or not shown; + = active, no number. Shown are actives, neighbours in structure and some others; about 1.1% of the full set was active somewhere.

SMILES	RPL19A TOR yeast	AGP1 TOR yeast	LAP4-GFP MLPCN	MEP2-GFP yeast	CIT2 TOR yeast	VLA-4 inh	LAP4 cherry2	MEP2-GFP pick2	RPL19A-GFP pick2	CIT2 GFP CP2	AGP1 GFP CP2	Yeast autofluor	others
O=c1c2ccccc2nc(/C=C/c2ccc([N+](=O)[O-])o2)n1CCCO	104.5	80.5	193.4*	229.8*	178.9*	i	300.0*	352.8*	143.3	274.8*	123.9	.
CCn1c(CSc2nnc3ccccn23)nc2cc(C(=O)O)ccc21	101.0	92.7	94.2	91.6	84.5	-6.0	.	.	.	.	.	.
Nc1ccccc1C#CC(=O)c1ccccc1	85.2	121.0	227.7*	117.7	96.0	6.2	179.4*	143.2	85.6	121.0	130.8	0.5
COc1ccc(NC(=O)/C(Cl)=C(/Cl)S(=O)Cc2ccccc2)cn1 (centres undefined)	78.2	84.5	288.2*	99.6	89.9	24.2	.	.	.	.	.	1.11
Cc1ccccc1N=Nc1ccc(O)c2ncccc12	97.3	100.7	178.0*	103.5	99.1	18.5	216.3*	123.1	101.9	156.1*	104.7	0.3
CCN(CC)C(=O)Nc1c(C)n(C)n(-c2ccccc2)c1=O	89.4	88.9	88.5	95.8	89.6	-1.0	.	.	.	.	.	.
O=S(=O)(CCN(CCS(=O)(=O)C(F)(F)F)CC1CCCO1)C(F)(F)F (centres undefined)	89.8	78.7	243.4*	94.6	102.5	20.7	.	.	.	.	.	0.62	Yeast autofl DR=0.24;TORC1 bypass gr=3
O=C(O)c1ccc(-c2nc(-c3ccccc3)c(-c3cccs3)[nH]2)cc1	110.4	104.6	105.0	104.6	111.9	-3.4	.	.	.	.	.	.
CN(c1ccc(OCC(=O)NC2CCC(O)CC2)cc1)S(=O)(=O)c1ccc(Cl)cc1 (centres undefined)	96.0	101.7	102.7	108.3	107.6	-1.1	.	.	.	.	.	.
COc1ccc(CCNC(=O)CSCC(=O)Nc2cc(S(C)(=O)=O)ccc2Cl)cc1	103.6	91.1	95.0	93.9	91.9	1.6	.	.	.	.	.	.
C=CCNC(=O)/C(C#N)=C/c1ccc(OS(=O)(=O)c2ccc(C)cc2)c(OC)c1	80.0	82.2	185.6*	85.8	80.1	-0.9	131.3	96.1	91.8	101.5	93.1	.
Cc1nn(CCCC(=O)NCCc2ccc(Cl)cc2)c(=O)c2nn(-c3ccccc3)c(C)c12	99.3	102.1	101.3	103.2	98.1	-1.3	.	.	.	.	.	.
Cn1c(=O)c2c(nc(SCC(=O)N3CCCCCC3)n2C)n(C)c1=O	95.7	95.0	91.4	96.0	85.8	-1.9	.	.	.	.	.	.

From PubChem BioAssay
